Bioassay records (PubChem)
HP1b binding inh – inhibitors of HP1-beta chromodomain binding to methylated histone tails. AID 540317. Potency, µM (doses to about 114 µM), actives largely listed as inhibitors. 0.56% of 390,000 active. AlphaScreen HP1-beta / biotin-H3K9me3 peptide binding. P83916; note: nearly all actives have a fitted effect of over 70% in size
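AlphaScreen: HP1-beta (50 nM) preformed 30 min with biotin-H3(1-18)K9me3 peptide (50 nM) in PBS pH 7.4, 0.01% Tween-20. Compound added for 30 min at RT, then streptavidin donor/nickel chelate acceptor beads (10 ug/mL) for 30 min.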
G9a block – G9a (human) methyltransferase inhibition; G9a H3K9 monomethylation, AlphaScreen, 2 h; Potency, µM (titrated, usually from 102 µM), most hits filed as inhibitors; 8.8% of 350,000 active; note: nearly all actives have a fitted effect of over 75% in size
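AlphaScreen read-out: biotin-H3K9 peptide (500 nM) methylation by 20 nM enzyme with 20 uM SAM, 2 h at room temperature after 15 min compound preincubation; anti-monomethyl H3K9 antibody plus donor/acceptor beads, 10 min dark.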
JMJD2A Tudor inh – JMJD2A Tudor domain (human) inhibition | O75164 | AlphaScreen JMJD2A-Tudor / H3K4me3 peptide binding | Potency, µM (top dose mostly 114 µM), hits mostly inhibitors | 4.4% of 390,000 active | AID 504339; note: nearly all actives have a fitted effect of over 50% in size
Target sequence (O75164 whole entry, looked up, the tested form may be a part): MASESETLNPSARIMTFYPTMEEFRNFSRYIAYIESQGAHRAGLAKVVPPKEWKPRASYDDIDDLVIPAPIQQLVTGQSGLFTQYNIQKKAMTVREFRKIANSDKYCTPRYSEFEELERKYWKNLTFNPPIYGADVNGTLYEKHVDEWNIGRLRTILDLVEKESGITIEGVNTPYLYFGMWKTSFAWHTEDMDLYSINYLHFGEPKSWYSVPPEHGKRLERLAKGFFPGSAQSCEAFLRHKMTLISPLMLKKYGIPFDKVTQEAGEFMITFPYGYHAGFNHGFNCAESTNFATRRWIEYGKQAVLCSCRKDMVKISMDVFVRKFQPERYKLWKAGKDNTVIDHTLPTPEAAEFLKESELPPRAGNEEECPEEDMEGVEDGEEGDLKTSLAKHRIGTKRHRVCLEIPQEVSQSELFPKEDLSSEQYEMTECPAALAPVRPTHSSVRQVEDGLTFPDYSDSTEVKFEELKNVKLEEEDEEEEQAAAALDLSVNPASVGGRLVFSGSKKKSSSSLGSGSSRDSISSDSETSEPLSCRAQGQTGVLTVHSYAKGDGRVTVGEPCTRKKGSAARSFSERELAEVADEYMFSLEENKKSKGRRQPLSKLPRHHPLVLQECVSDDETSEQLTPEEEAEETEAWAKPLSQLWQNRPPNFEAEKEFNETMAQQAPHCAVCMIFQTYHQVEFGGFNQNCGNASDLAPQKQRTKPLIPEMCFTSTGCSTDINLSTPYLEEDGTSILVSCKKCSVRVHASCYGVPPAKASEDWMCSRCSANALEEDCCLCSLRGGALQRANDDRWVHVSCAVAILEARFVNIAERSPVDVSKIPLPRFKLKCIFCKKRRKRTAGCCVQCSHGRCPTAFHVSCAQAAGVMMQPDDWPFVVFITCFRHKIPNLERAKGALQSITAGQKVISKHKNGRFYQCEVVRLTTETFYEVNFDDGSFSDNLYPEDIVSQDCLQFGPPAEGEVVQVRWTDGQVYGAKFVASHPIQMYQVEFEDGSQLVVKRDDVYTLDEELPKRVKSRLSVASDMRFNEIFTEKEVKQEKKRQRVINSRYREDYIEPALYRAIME
L3MBTL1 block – blocks human L3MBTL1 | Q9Y468 | 0.66% of 230,000 active | AlphaScreen L3MBTL1–H3K9me1 peptide binding | Potency, µM (titrated, usually from 57.1 µM), hits mostly inhibitors; note: nearly all actives have a fitted effect of over 60% in size
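AlphaScreen proximity signal between nickel-chelate acceptor and streptavidin donor beads (final 10 ug/mL) reports binding of 50 nM L3MBTL1 to 75 nM biotin-H3 K9me1 peptide; complex incubated with compounds 30 min at room temperature; cefsulodin titration as control.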
BAZ2B block – inhibitors of human BAZ2B bromodomain | AlphaScreen BAZ2B-H3K14Ac peptide displacement | Potency, µM (top dose mostly 114 µM), most hits filed as inhibitors | 4.4% of 360,000 active | AID 504333; note: nearly all actives have a fitted effect of over 60% in size
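In this displacement format the biotinylated H3(5-23) peptide acetylated at Lys14 serves as ligand at 50 nM, with BAZ2B at 50 nM in PBS pH 7.4 containing 0.01% Tween-20. Donor and acceptor beads are 10 ug/mL final.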
A number is an active result; 0 = inactive; ? = inconclusive; - = no result given; ! = not confirmed by another sample; [ ] = another dose, or the depositor's remark. Shown are actives, neighbours in structure and some others; about 11% of the full set was active somewhere. Calls come from the whole dose curve; as a rule, active = well fitted inhibition curve with a large enough effect; inconclusive = small, poorly fitted or top-dose-only effect; inactive = no such curve, though single readings can be large or run the other way.

SMILES	HP1b binding inh	G9a block	JMJD2A Tudor inh	L3MBTL1 block	BAZ2B block
CCOc1ccc(CCNc2ncnc3onc(C)c23)cc1OCC	0	0	0	-	0
CCN(CC)S(=O)(=O)c1ccc(NC(=O)[C@H](CSCc2ccccc2)N2Cc3ccccc3C2=O)cc1	0	0	0	-	0
COc1cccc(C(=O)Oc2c(Sc3ccc(C)cc3)c(C)nn2C(C)(C)C)c1OC	0	0	0	-	0
Cc1cn(-c2cc(NC(=O)c3ccc(C)c(NC(=O)c4cccc(-c5cn[nH]c(=O)c5)c4)c3)cc(C(F)(F)F)c2)cn1	0	14µM	?	0	0
N#C/C(=C\c1ccc(N2CCCCC2)o1)C(N)=O	0	28µM	0	0	28µM
Cc1nc(N)nc2c1CCCC2	0	0	0	-	0
CC(C)Oc1ccc(CNC(=O)CCCn2c(=O)c3cccn3c3cccnc32)cc1	0	0	0	-	?
CCOC(=O)c1cccnc1SC(CC)C(=O)N1CCOCC1 (stereo unspecified)	0	0	0	0	0
COc1ccc(OC)c(NC(=O)NNC(=O)c2cc3occc3[nH]2)c1	0	50.1µM	0	-	?
CC(C)=CCC/C(C)=C/CC/C(C)=C/CO	-	0	-	-	-
Clc1cccc(CN2CCN(c3ncccn3)CC2)c1Cl	?	-	20µM	0	?
Cc1cccn2c(=O)c3cc(C(=O)NC4CCCCC4)c(=N)n(Cc4ccccc4)c3nc12	0	10µM	0	-	25µM
Cc1ccc(Cl)cc1N1CCN(C(=O)CSc2cc(=O)n(C)c3ccccc23)CC1	0	0	?	-	-
COc1ccc(CNc2ncc(-c3ccc(Cl)cc3)n2C)c(OC)c1OC	?	70.8µM	25.1µM	0	?
Cc1cc(NS(=O)(=O)c2ccc(Nc3nc(-c4ccc(O)cc4)cs3)cc2)no1	0	50µM	?	0	?
CCc1nnc(NC(=O)c2nc(SCc3ccc(F)cc3)ncc2Cl)s1	0	?	0	-	0
COc1ccc(NC(=O)CSc2nnc(-c3ccco3)n2C)cc1	0	0[12.7 µM]	0	-	0
Cc1cc(OCC(O)CN2CCCC2)ccc1C(C)C (stereo unspecified)	0	-	0	0	0
COc1ccc(-c2cc(C(C)=O)c(C)n2CCC(=O)Nc2cccc(C)c2C)cc1	0	0	0	-	0
C/C(CC(=O)NCc1ccccc1)=N\NC(N)=S	0	3.2µM	?	-	0
O=c1c2cc(N3CCOCC3)ccc2[nH]c(=S)n1Cc1ccco1	0	7.08µM	50.1µM	?	?
CCc1nc(SCC(=O)Nc2ccc(C(=O)O)cc2)n[nH]1	0	44.7µM	0	-	0
CCOc1ccc(C(=O)CSc2nnc(N)s2)cc1	0	32µM	0	0	0
COc1ccc(-c2noc(-c3ccc(Br)o3)n2)cc1OC	0	0[12.7 µM]	0	0[11.4 µM]	0
O=C(CNS(=O)(=O)c1ccccc1)NCc1ccco1	0	79µM	0	-	0
SMILES	HP1b binding inh	G9a block	JMJD2A Tudor inh	L3MBTL1 block	BAZ2B block
CN1CCN(C(c2ccc(F)cc2)c2ccc3cccnc3c2O)CC1 (stereo unspecified)	0	-	0	-	-
CCn1c(C)nc2cc(C(=O)N/N=C(\C)c3ccccc3O)ccc21	0	0	0	-	0
O=C(O)c1cc(-c2ccccn2)n[nH]1	0	0	0	0	45µM
CCN1CCN(CC(O)COc2ccc(C(C)=O)cc2)CC1 (stereo unspecified)	0	50.1µM	0	0	0
O=[N+]([O-])c1ccc(O)c(/C=N/Nc2nc3ccccc3[nH]2)c1	0	0	?	?	31.6µM
CCCCCCCC/C=C\CCCCCCCC(=O)NCCc1ccc(O)c(O)c1	0	?	35µM	0	0
Cc1cc(CNC(=O)c2cccc([N+](=O)[O-])c2C)c2ccccc2n1	0	0	0	0	0
COc1cc(OC)cc(C(=O)Nc2nc(CC(=O)NC(C)c3ccccc3)cs2)c1 (stereo unspecified)	0	?	0	0	50.1µM
COc1ccc(C2/C(=C(\O)c3cc(C)ccc3C)C(=O)C(=O)N2CCN(C)C)cc1OC (stereo unspecified)	0	0[12.7 µM]	0	0	0
N#Cc1cccc(S(=O)(=O)NCC(=O)NCc2ccc3c(c2)OCO3)c1	0	?	0	0	0
COC(=O)c1c(NC(=O)CSc2ccccc2N)sc(C)c1C	0	?	0	-	-
COc1ccc(-c2nc(C#N)c(NCCc3ccccc3)o2)cc1OC	0	?	?	-	45µM
CC(C1CC2CCC1C2)n1c(-c2ccco2)n[nH]c1=S (stereo unspecified)	?	2.2µM	20µM	0	?
CCOC(=O)C1=C(C)NC(SC)=NC1c1ccc(OC)cc1 (stereo unspecified)	0	?	0	0	0
O=C(N/N=C/c1ccc(OC(F)F)cc1OC(F)F)NC1CCCCC1	0	0	0	0	0
Cc1ccc(-c2nc3c4ccccc4ccn3c2CN2CCCCC2)cc1	0	?	?	0	50µM
CCN1C(=O)/C(=C2\SC(=S)N(NC(=O)c3ccccc3O)C2=O)c2ccccc21	22µM	16µM	1.8µM	?	25µM
CC1CCN(S(=O)(=O)c2ccc3c(c2)c(=O)c(C(=O)NCc2ccco2)cn3C)CC1	0	79µM	0	0	0
CC(C)c1ccc(OCc2ccc(C(=O)O)o2)cc1	0	?	0	-	79.4µM
CCc1nn(C(CC)C(=O)NCc2ccc(OC)c(OC)c2)c(=O)c2cc3oc(C)cc3n12 (stereo unspecified)	0	0	0	-	0
CCn1c(SCC(=O)N/N=C/C=C/c2ccco2)nc2ccccc21	0	6.31µM	?	35.5µM	44.7µM
CCn1c(-c2cc(-c3ccccc3OC)nc3ccccc23)n[nH]c1=S	0	2.82µM	56.2µM	0	0
COCCn1nnnc1C(C(C)C)N1CCOCC1 (stereo unspecified)	0	79.4µM	0	0	0
O=c1/c(=C\c2cccnc2)sc2nc3ccccc3n12	0	0[12.7 µM]	0	-	0
O=[N+]([O-])c1ccc(CSc2nnc(SCc3ccc(Cl)cc3)s2)cc1	0	35.5µM	0	0	0
SMILES	HP1b binding inh	G9a block	JMJD2A Tudor inh	L3MBTL1 block	BAZ2B block
CCC(=O)Nc1ccc(C(=O)CSc2nnc(-c3ccc(O)cc3)n2CC2CCCO2)cc1 (stereo unspecified)	0	44.7µM	?	-	?
Cc1ccc(S(=O)(=O)N(C(=O)c2ccco2)c2cc3sc(=O)oc3c3ccccc23)cc1	?	1.8µM	?	0	?
COC(=O)c1sc(N2C(=O)C(O)=C(C(=O)c3ccc(C)o3)C2c2ccc(OC)c(OC)c2)nc1C (stereo unspecified)	0	32µM	?	-	0
COc1cc(/C=C2\SC(=O)N(CC(=O)Nc3ccc(C)cc3)C2=O)cc(Cl)c1OCC(=O)O	14µM	?	11µM	?	14µM
CCOP(=O)(OCC)c1nc(-c2ccccc2Cl)oc1N1CCOCC1	0	0	0	0	0
Cc1ccc2oc(C(=O)N(C)CCC(O)c3ccccc3)c(C)c2c1 (stereo unspecified)	0	0	0	0	0
NC(=O)c1c(NC(=O)c2noc3c2CCCC3)sc2c1CCCC2	?	1.78µM	79.4µM	-	0
O=C(CSCc1cnn(-c2ccccc2)c1-n1cccc1)NCc1ccc(F)cc1	0	0	0	-	0
CC(C)c1cc(C(=O)NCc2ccccc2)no1	0	0	0	-	0
O=C(CCn1c(=O)oc2ccccc21)NCCCN1CCN(c2ccc(F)cc2)CC1	0	2.51µM	0	0	?
